Laboratory results reported in PubChem BioAssay AID2098 (Broad Institute, 2009).
In all, about 300,000 compounds went through this assay and about 2,300 (0.77%) were called active.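 The calls were made as follows: active = more than half of replicate wells show activity change below -50%, luminescence cut by over half; inconclusive = some wells, but at most half, below -50%; inactive = no replicate well below -50%.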 The full list was thinned out, with actives kept by preference.

Experiment: HSF1 inhibitors in luciferase reporter cells, primary screen, cell-based, NIH3T3, luminescence (AID 2098);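 also: luciferase reports HSF-1 transcriptional activity via heat shock element; 0% = median of DMSO wells and -100% = zero luminescence signal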
Settings: NIH3T3-HGL HSE-luciferase, MG132-induced, luminescence 8 h; stronger effect = lower value; screened at 7.5 µM (by protocol)

| SMILES | activity change, negative = inhibition |
| --- | --- |
| O=C(COc1ccccc1Cl)Nc1ccccc1C(=O)NC1CC1 | 6.98% (inactive) |
| Cc1ccc(S(=O)(=O)N2CCN(C(=O)c3ccc(-n4cncn4)c([N+](=O)[O-])c3)CC2)cc1 | -4.92% (inactive) |
| CN(C)CCCNC(=S)N1CCC(c2nc3ccccc3[nH]2)CC1 | -2.77% (inactive) |
| O=C(Nc1cccc2ncccc12)C(Cl)(Cl)Cl | -59.5% (active) |
| Cc1ccc(OCCNC(=O)CN2C(=O)NC3(CCCC3)C2=O)cc1 | -2.16% (inactive) |
| CCN(CC(=O)NCc1ccco1)S(=O)(=O)c1ccc(F)cc1 | -5.85% (inactive) |
| O=C(COC(=O)Cn1[nH]c(=O)c2ccccc2c1=O)Nc1c(Cl)cccc1C(F)(F)F | -1.35% (inactive) |
| CC1COc2ccccc2N1C(=O)c1ccc(F)cc1 (centres undefined) | -77.4% (active) |
| NC(=O)c1ccsc1NC(=O)COC(=O)Cc1n[nH]c(=O)c2ccccc12 | -1.64% (inactive) |
| O=C(Nc1ccccc1Cl)/C(Cl)=C(\Cl)S(=O)c1ccccc1 (centres undefined) | -63.2% (active) |
| O=C(COc1ccccc1)Nc1ccc(C(=O)N2CCCC2)cc1 | -3.01% (inactive) |
| COc1ccccc1C(=O)NCCC(=O)NC(C)CCc1ccccc1 (centres undefined) | 1.3% (inactive) |
| CC(Oc1ccc(F)cc1)C(=O)Nc1ccccc1C(=O)NC1CC1 (centres undefined) | 5.48% (inactive) |
| O=C(O)CCn1c(O)c(C=C2N=c3ccccc3=N2)sc1=S | -52.2% (active) |
| CC(=O)N[C@H]1[C@H]([C@H](O)[C@H](O)CO)OC(C(=O)O)=C[C@@H]1O | -3.57% (inactive) |
| COc1ccc(NC(=O)CN(C)C(=O)Cc2coc3cc(C)c(C)cc23)cc1 | 7.31% (inactive) |
| O=C1CCc2cc(S(=O)(=O)Nc3ccc(C(F)(F)F)cc3)cc3c2N1CC3 | -0.158% (inactive) |
| COc1ccccc1C(c1nnnn1CC1CCCO1)N1CCN(c2ccccc2)CC1 (centres undefined) | -0.551% (inactive) |
| CCCCn1c(N)c(N(CC(C)C)C(=O)c2ccc(-n3c(C)ccc3C)cc2)c(=O)[nH]c1=O | -2.25% (inactive) |
| Cc1cc(=O)oc2cc(NC(=O)C(C)Oc3ccccc3)ccc12 (centres undefined) | 1.47% (inactive) |

| SMILES | activity change, negative = inhibition |
| --- | --- |
| Cc1ccc(CN2CCN(c3ccccc3Cl)CC2)o1 | -5.3% (inactive) |
| Cc1nn(C)c(C)c1NS(=O)(=O)c1ccc(OC(F)(F)F)cc1 | -8.93% (inactive) |
| O=C(CS(=O)(=O)Cc1ccccc1)NCC1CCCO1 (centres undefined) | -53.1% (active) |
| CCC(=O)N1c2ccccc2NC2=C(C(=O)CCC2)C1c1ccco1 (centres undefined) | -0.999% (inactive) |
| Cc1ccc(-c2csc(NC(=O)C3=COCCO3)n2)cc1C | 14.3% (inactive) |
| COc1ccc(C(=O)N/N=C2\CCS(=O)(=O)c3ccc(F)cc32)cc1OC | 9.4% (inactive) |
| CC(=O)Nc1cccc(C(=O)OCC(=O)c2ccc3c(c2)OCO3)c1 | -8.13% (inactive) |
| CCOc1ccc(NCCC(=O)c2ccc3c(c2)OCO3)cc1 | -1.61% (inactive) |
| COc1ccc(S(=O)(=O)NC(C)C(=O)Nc2cccc([N+](=O)[O-])c2)cc1 (centres undefined) | -3.53% (inactive) |
| CCCCC(CC)CNC(=O)CCCCn1c(=O)[nH]c2ccsc2c1=O (centres undefined) | 1.08% (inactive) |
| O=C(COc1ccccc1)Nc1cc2c3c(c1)CC(=O)N3CCC2 | 2.82% (inactive) |
| Cc1cc2oc3ccc(NCCC4CCCN4C)cc3c(=O)c2cc1C (centres undefined) | 6.14% (inactive) |
| CC1CCN(c2c(NCc3ccc(C(=O)NCc4ccccc4)cc3)c(=O)c2=O)CC1 | -69.2% (active) |
| O=c1c2ccccc2nc2n1C1(CCCCC1)Cc1ccccc1-2 | 15.3% (inactive) |
| COc1ccc(Cl)cc1C(=O)NNC(=S)NC1CCCC1 | 6.56% (inactive) |
| Cc1ccc(NC(=O)CN(C)C(=O)c2ccc(Br)o2)cc1 | 0.545% (inactive) |
| Cc1ccc(S(=O)(=O)N(C)c2ccc(OCC(=O)OCc3ccc(C#N)cc3)cc2)cc1 | -4.36% (inactive) |
| Cc1cccc(C2=N/C(=C/c3cccs3)C(=O)O2)c1 | -10.1% (inactive) |
| Cn1c(=O)c2ccccc2n(CC(=O)Nc2ccc3c(c2)OCCO3)c1=O | -3.8% (inactive) |
| CN(C)S(=O)(=O)c1ccc(N2CCCC2)c(C(=O)Nc2ccc(Br)cc2F)c1 | 0.082% (inactive) |

| SMILES | activity change, negative = inhibition |
| --- | --- |
| O=C(CSc1ccccc1F)NC1CCS(=O)(=O)C1 (centres undefined) | -68.8% (active) |
| O=C(O)/C=C\C(=O)Nc1ccc(OCc2ccccc2)cc1 | -65.7% (active) |
| O=C(Nc1ncccc1O)c1ccc(C(=O)c2ccccc2)cc1 | -2.64% (inactive) |
| CCOC(=O)c1ccc(NC(=O)c2cccnc2)cc1 | -6.35% (inactive) |
| Cc1cccc(-n2ncc(Cl)c(Cl)c2=O)c1 | -95.3% (active) |
| O=C(NNS(=O)(=O)c1ccc(F)cc1)c1cnccn1 | 4.99% (inactive) |
| COC(=O)c1nc2n(n1)C(c1ccc([N+](=O)[O-])cc1)C(C(=O)Nc1ccc(Cl)cc1)=C(C)N2 (centres undefined) | -14.3% (inactive) |
| O=C(COC(=O)c1ccccn1)NNC(=O)c1ccc([N+](=O)[O-])cc1 | -1.26% (inactive) |
| O=C(NCc1ccccc1)c1ccc(CNc2c(N3CCCC3)c(=O)c2=O)cc1 | -3.59% (inactive) |
| Cc1cccc(C(=O)Nc2nnc(S(=O)(=O)N3CCCCCC3)s2)c1 | -1.91% (inactive) |
| CCOC(=O)c1c(C)[nH]c2c1-c1ccccc1C(=O)C2=O | -91.5% (active) |
| CCOc1ccc(NS(=O)(=O)c2ccc(C(=O)NCC(c3ccccc3OC)N3CCCC3)cc2)cc1 (centres undefined) | -3.53% (inactive) |
| CCSc1ncc(Cl)c(C(=O)Nc2cc(C)ccc2C)n1 | 3.48% (inactive) |
| C=CCN1C=C2C(=O)C(C)(OC(=O)CCc3ccccc3)C(=O)C=C2C=C1c1ccc(C#N)cc1 (centres undefined) | -1.82% (inactive) |
| CCCCn1c(N)c(N(CC(C)C)C(=O)c2cccc(S(=O)(=O)N3CC(C)OC(C)C3)c2)c(=O)[nH]c1=O (centres undefined) | -2.84% (inactive) |
| CCn1cc(CN2CCC(C(=O)Nc3cccc(-c4cccc(Cl)c4)c3)CC2)c(C)n1 | -68.5% (active) |
| CCOC(=O)CSc1nnc(-c2ccncc2)o1 | -9.32% (inactive) |
| Cc1ccc(/C=N/NC(=S)Nc2cccc(S(=O)(=O)N(C)C)c2)o1 | -4.55% (inactive) |
| Cc1cc(Cl)ccc1NC(=S)N1CCC(C(N)=O)(N2CCCCC2)CC1 | 1.76% (inactive) |
